Our source for the outcome and AC50 values is PubChem BioAssay (EPA / NIEHS).

Where “and” joins values, the source holds several entries; their conditions need not be identical. Equal values may be shown once. Some compounds were tested as several samples or in several runs, with calls that do not always agree. Calls of active or inactive are those of the source. The calls were made as follows: active = hit-call score of the fitted dose curve at least 0.9, where 1 is the maximum; inactive = score below 0.9.

Read-out in the first assay: Tissue plasminogen activator (tPA), PLAT (gene 5327)
Kind of assay: BSK_BE3C_tPA: BioMAP Diversity Plus: BE3C Assay for Tissue plasminogen activator (tPA) Biomarker Activity (AID 2283041).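 As to outcome: tPA level quantified by ELISA one day after compound addition.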 The settings on record: primary human bronchial epithelial cells; actives raise or lower the signal. In outline: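 Using human lung primary bronchial epithelial cells, tPA was measured by ELISA 24 h after dosing; data fitted relative to DMSO.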
`O=C(O)C(F)(F)C(F)(F)C(F)(F)C(F)(F)C(F)(F)C(F)(F)C(F)(F)F`: the result was inactive.

For the compound `COP(=O)(OC)OC=C(Cl)Cl`, the result was inactive.

For the compound `COP(=S)(OC)Oc1ccc([N+](=O)[O-])cc1`, the outcome was inactive.

With `O=C(NC(=O)c1c(F)cccc1F)Nc1ccc(OC(F)(F)C(F)OC(F)(F)F)c(Cl)c1` (stereo not given), the result was inactive.

Consider `CCc1ccc(C(=O)NN(C(=O)c2cc(C)cc(C)c2)C(C)(C)C)cc1`, for which the outcome was inactive.

For `COC(=O)c1ccccc1S(=O)(=O)NC(=O)N(C)c1nc(C)nc(OC)n1`, the result was inactive.

As to `COC(=O)c1ccccc1CS(=O)(=O)NC(=O)Nc1nc(OC)cc(OC)n1`, the outcome was inactive.

On to `O=C(O)CCCOc1ccc(Cl)cc1Cl`, for which the result was inactive.

In the case of `O=[N+]([O-])/N=C1\NCCN1Cc1ccc(Cl)nc1`, the result was inactive.

`Cc1[nH]c(=O)n(C(C)(C)C)c(=O)c1Cl`: the outcome was inactive.

In the case of `CC(C)(C)C(O)C(Oc1ccc(Cl)cc1)n1cncn1` (stereo not given), the result was inactive.

For `CCOCN(C(=O)CCl)c1c(C)cccc1CC`, the outcome was inactive.

As for `[2H]C1([2H])[n+]2ccccc2-c2cccc[n+]2C1([2H])[2H]`, the result was inactive.

Regarding `CCOc1nc(NC)nc(NC(=O)NS(=O)(=O)c2ccccc2C(=O)OC)n1`, the result was inactive.

Turning to `Cc1cc(C)nc(NC(=O)NS(=O)(=O)c2ccccc2C(=O)OC2COC2)n1`, the result was inactive.

`COc1nn(CSP(=S)(OC)OC)c(=O)s1`: the result was inactive.

By AC50 is commonly meant the concentration at which the activity in the assay is half-maximal. `Oc1ccc(Cl)cc1Cc1ccccc1`: the AC50 is 29.7 µM (active) [middle of 7 runs].

With `CCOC1Oc2ccc(OS(C)(=O)=O)cc2C1(C)C` (stereo not given), the outcome was inactive.

For the compound `ClC1C(Cl)C(Cl)C(Cl)C(Cl)C1Cl` (stereo not given), the outcome was inactive.

`N#CN`: the result was inactive.

As for `CC1(c2ccc(Oc3ccccc3)cc2)OC(=O)N(Nc2ccccc2)C1=O` (stereo not given), the result was inactive.

Turning to `CCCN(CCC)c1c([N+](=O)[O-])cc(C(F)(F)F)cc1[N+](=O)[O-]`, the outcome was inactive.

Take `COc1cc(OC)nc(NC(=O)NS(=O)(=O)c2cc(NC=O)ccc2C(=O)N(C)C)n1`: the result was inactive.

As for `O=S(=O)(O)C(F)(F)C(F)(F)C(F)(F)C(F)(F)C(F)(F)C(F)(F)C(F)(F)C(F)(F)F`, the AC50 is 15.3 µM (active) and 16 µM (active) and 25.9 µM (active); the result was inactive.

For the compound `N#Cc1c(Cl)c(Cl)c(Cl)c(C#N)c1Cl`, the AC50 is 3.97 µM (active).

Consider `O=[N+]([O-])c1c(Cl)c(Cl)c(Cl)c(Cl)c1Cl`, for which the outcome was inactive.

Read-out in another assay: Interleukin-8 (IL8), CXCL8 (gene 3576)
As to the kind of experiment: BSK_CASM3C_IL8: BioMAP Diversity Plus: CASM3C Assay for Interleukin-8 (IL8) Biomarker Activity (AID 2283042).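 Also: IL-8 protein level quantified by ELISA.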 The settings on record: primary human coronary artery smooth muscle cells; actives raise or lower the signal.
For the compound `O=C(O)C(F)(F)C(F)(F)C(F)(F)C(F)(F)C(F)(F)C(F)(F)C(F)(F)F`, the result was inactive.

`COP(=O)(OC)OC=C(Cl)Cl`: the result was inactive.

On to `COP(=S)(OC)Oc1ccc([N+](=O)[O-])cc1`, for which the result was inactive.

As to `O=C(NC(=O)c1c(F)cccc1F)Nc1ccc(OC(F)(F)C(F)OC(F)(F)F)c(Cl)c1` (stereo not given), the outcome was inactive.

On to `CCc1ccc(C(=O)NN(C(=O)c2cc(C)cc(C)c2)C(C)(C)C)cc1`, for which the result was inactive.

Turning to `COC(=O)c1ccccc1S(=O)(=O)NC(=O)N(C)c1nc(C)nc(OC)n1`, the outcome was inactive.

With `COC(=O)c1ccccc1CS(=O)(=O)NC(=O)Nc1nc(OC)cc(OC)n1`, the result was inactive.

As to `O=C(O)CCCOc1ccc(Cl)cc1Cl`, the result was inactive.

For the compound `O=[N+]([O-])/N=C1\NCCN1Cc1ccc(Cl)nc1`, the outcome was inactive.

Regarding `Cc1[nH]c(=O)n(C(C)(C)C)c(=O)c1Cl`, the outcome was inactive.

Turning to `CC(C)(C)C(O)C(Oc1ccc(Cl)cc1)n1cncn1` (stereo not given), the outcome was inactive.

For the compound `CCOCN(C(=O)CCl)c1c(C)cccc1CC`, the AC50 is 15.8 µM (active).

On to `[2H]C1([2H])[n+]2ccccc2-c2cccc[n+]2C1([2H])[2H]`, for which the result was inactive.

In the case of `CCOc1nc(NC)nc(NC(=O)NS(=O)(=O)c2ccccc2C(=O)OC)n1`, the result was inactive.

On to `Cc1cc(C)nc(NC(=O)NS(=O)(=O)c2ccccc2C(=O)OC2COC2)n1`, for which the result was inactive.

In the case of `COc1nn(CSP(=S)(OC)OC)c(=O)s1`, the result was inactive.

As for `Oc1ccc(Cl)cc1Cc1ccccc1`, the AC50 was 31.5 µM (active) [middle of 5 runs] and the outcome was inactive.

Consider `CCOC1Oc2ccc(OS(C)(=O)=O)cc2C1(C)C` (stereo not given), for which the result was inactive.

Take `ClC1C(Cl)C(Cl)C(Cl)C(Cl)C1Cl` (stereo not given): the result was inactive.

For `N#CN`, the outcome was inactive.

As to `CC1(c2ccc(Oc3ccccc3)cc2)OC(=O)N(Nc2ccccc2)C1=O` (stereo not given), the result was inactive.

In the case of `CCCN(CCC)c1c([N+](=O)[O-])cc(C(F)(F)F)cc1[N+](=O)[O-]`, the outcome was inactive.

With `COc1cc(OC)nc(NC(=O)NS(=O)(=O)c2cc(NC=O)ccc2C(=O)N(C)C)n1`, the result was inactive.

Regarding `O=S(=O)(O)C(F)(F)C(F)(F)C(F)(F)C(F)(F)C(F)(F)C(F)(F)C(F)(F)C(F)(F)F`, the outcome was inactive.

`N#Cc1c(Cl)c(Cl)c(Cl)c(C#N)c1Cl`: the half-maximal activity concentration (AC50) is 3.36 µM (active).

With `O=[N+]([O-])c1c(Cl)c(Cl)c(Cl)c(Cl)c1Cl`, the outcome was inactive.

Read-out in the next assay: Human Leukocyte Antigen - DR isotype (HLADR), HLA-DRA (gene 3122)
Kind of assay: BSK_CASM3C_HLADR: BioMAP Diversity Plus: CASM3C Assay for Human Leukocyte Antigen - DR isotype (HLADR) Biomarker Activity (AID 2283043).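 Also: cell-surface HLA-DR protein level quantified by ELISA.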 The settings on record: primary human coronary artery smooth muscle cells; actives raise or lower the signal.
In the case of `O=C(O)C(F)(F)C(F)(F)C(F)(F)C(F)(F)C(F)(F)C(F)(F)C(F)(F)F`, the outcome was inactive.

As to `COP(=O)(OC)OC=C(Cl)Cl`, the outcome was inactive.

In the case of `COP(=S)(OC)Oc1ccc([N+](=O)[O-])cc1`, the result was inactive.

`O=C(NC(=O)c1c(F)cccc1F)Nc1ccc(OC(F)(F)C(F)OC(F)(F)F)c(Cl)c1` (stereo not given): the outcome was inactive.

`CCc1ccc(C(=O)NN(C(=O)c2cc(C)cc(C)c2)C(C)(C)C)cc1`: the outcome was inactive.

Consider `COC(=O)c1ccccc1S(=O)(=O)NC(=O)N(C)c1nc(C)nc(OC)n1`, for which the outcome was inactive.

In the case of `COC(=O)c1ccccc1CS(=O)(=O)NC(=O)Nc1nc(OC)cc(OC)n1`, the result was inactive.

`O=C(O)CCCOc1ccc(Cl)cc1Cl`: the outcome was inactive.

Turning to `O=[N+]([O-])/N=C1\NCCN1Cc1ccc(Cl)nc1`, the result was inactive.

Consider `Cc1[nH]c(=O)n(C(C)(C)C)c(=O)c1Cl`, for which the result was inactive.

As for `CC(C)(C)C(O)C(Oc1ccc(Cl)cc1)n1cncn1` (stereo not given), the outcome was inactive.

On to `CCOCN(C(=O)CCl)c1c(C)cccc1CC`, for which the result was inactive.

On to `[2H]C1([2H])[n+]2ccccc2-c2cccc[n+]2C1([2H])[2H]`, for which the outcome was inactive.

Consider `CCOc1nc(NC)nc(NC(=O)NS(=O)(=O)c2ccccc2C(=O)OC)n1`, for which the result was inactive.

Turning to `Cc1cc(C)nc(NC(=O)NS(=O)(=O)c2ccccc2C(=O)OC2COC2)n1`, the result was inactive.

Consider `COc1nn(CSP(=S)(OC)OC)c(=O)s1`, for which the outcome was inactive.

Regarding `Oc1ccc(Cl)cc1Cc1ccccc1`, the AC50 is 31.1 µM (active) [middle of 7 runs].

Consider `CCOC1Oc2ccc(OS(C)(=O)=O)cc2C1(C)C` (stereo not given), for which the outcome was inactive.

As to `ClC1C(Cl)C(Cl)C(Cl)C(Cl)C1Cl` (stereo not given), the outcome was inactive.

As to `N#CN`, the result was inactive.

Consider `CC1(c2ccc(Oc3ccccc3)cc2)OC(=O)N(Nc2ccccc2)C1=O` (stereo not given), for which the outcome was inactive.

As for `CCCN(CCC)c1c([N+](=O)[O-])cc(C(F)(F)F)cc1[N+](=O)[O-]`, the outcome was inactive.

For `COc1cc(OC)nc(NC(=O)NS(=O)(=O)c2cc(NC=O)ccc2C(=O)N(C)C)n1`, the result was inactive.

Turning to `O=S(=O)(O)C(F)(F)C(F)(F)C(F)(F)C(F)(F)C(F)(F)C(F)(F)C(F)(F)C(F)(F)F`, the outcome was inactive.

With `N#Cc1c(Cl)c(Cl)c(Cl)c(C#N)c1Cl`, the AC50 was 6.09 µM (active).

On to `O=[N+]([O-])c1c(Cl)c(Cl)c(Cl)c(Cl)c1Cl`, for which the result was inactive.
